Compound activity deposited in PubChem BioAssay by several laboratories.
Most compounds without a hit are left out; they make up all but 3.7% or so of the library.
Anthrax LF prot = Bacillus anthracis LF protease inhibitors, primary screen, biochemical, multiplex microsphere, MLPCN library. Lethal factor (Bacillus anthracis), P15917. multiplex microsphere protease cleavage assay. inhibition, % at 10 µM. hit rate 0.12% among 360,000. AID 588501, 2011; also: plate controls were buffer without enzyme for full effect and enzyme alone for no effect
Autofluor counter = flagged as autofluorescent in microsphere protease counterscreen. compound autofluorescence counterscreen, microsphere flow cytometry; hits give high values. fluorescence intensity (concentration not given with the values). hit rate 3.1% among 360,000. AID 624483; in the data active = fluorescence intensity above about 16000; inconclusive = no clear call, values can overlap the other calls
BoNT-A LC inh2 = BoNT/A light chain protease inhibitors, primary screen, biochemical, flow cytometry, MLPCN library | Botulinum neurotoxin type A light chain protease (Clostridium botulinum A str. ATCC 3502) | multiplex microsphere protease substrate cleavage | inhibition, % at 10 µM | hit rate 0.17% among 360,000 | AID 588499, 2011; also: plate controls were buffer without enzyme for full effect and enzyme alone for no effect
MazEF act = activators of E. coli MazEF toxin-antitoxin RNase, primary screen, biochemical, fluorescence, uHTS; Endoribonuclease toxin MazF (Escherichia coli (strain K12)), P0AE70; FAM/BHQ RNA-DNA oligo cleavage fluorescence, 5 h; hit rate 0.32% among 350,000; AID 504720, 2011; activation, % at 20 µM; in the data active = activation above about 50%
Target sequence (P0AE70 whole entry, looked up): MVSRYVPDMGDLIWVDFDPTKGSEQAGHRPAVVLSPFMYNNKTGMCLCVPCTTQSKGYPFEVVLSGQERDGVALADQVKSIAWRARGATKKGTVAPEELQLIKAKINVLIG
BoNT F protease = BoNT/F light chain protease inhibitors, primary screen, biochemical, flow cytometry, MLPCN library; Botulinum neurotoxin type F light chain protease (Clostridium botulinum); Multiplex microsphere protease cleavage assay; inhibition, % at 10 µM; hit rate 0.22% among 360,000; AID 588497, 2011; in the data active = inhibition above about 35%, passing the limit was not always enough; inconclusive = no clear call, values can overlap the other calls; also: plate controls were buffer without enzyme for full effect and enzyme alone for no effect
* marks the source's active call; other numbers are inactive results; ? = inconclusive; . = not tested or not shown; + = active, no number. Rule as the data show it, unless noted: active = inhibition above about 30%; inconclusive = no clear call, values can overlap the other calls; inactive = below that.

SMILES | Anthrax LF prot | Autofluor counter | BoNT-A LC inh2 | MazEF act | BoNT F protease
CCCNC(=O)C1(C)CCN(C(=O)c2ccc(F)c(Cl)c2)C1 (configuration not stated) | -2.0 | 3791 | 0.1 | . | 0.1
CCOc1ccc(/C=C/C(=O)Nc2ccc(OC)cc2[N+](=O)[O-])cc1 | 1.4 | 2563 | 0.2 | 236.8* | -12.5
N#Cc1nnn2c1nc(N)c1c(Cl)cccc12 | -8.9 | 6242 | 0.1 | . | -1.6
C[C@@H]1COc2cccc(N3CCC[C@@H]3CO)c2S(=O)(=O)N1 | 1.2 | 5431 | 0.0 | . | -0.9
CCN(CC)C(=O)c1ccc(Cc2cn(C)c3ccccc23)nc1 | -6.0 | 3490 | -0.1 | . | -1.6
CCN(CC)C(=O)C1=C(C)N(CCC2=CCCCC2)C(=O)C(CC(=O)NCc2ccco2)C1 (configuration not stated) | 1.3 | 3353 | 0.1 | 7.9 | -1.6
C=CCn1c(SCC(=O)Nc2cccc3ccccc23)nnc1-c1cnccn1 | -3.0 | 16132* | 1.5 | 7.1 | 4.6
CCOC(=O)C(Cc1c[nH]c2cc([N+](=O)[O-])ccc12)(NC(C)=O)C(=O)OCC | 4.2 | 3738 | 1.2 | 4.1 | -0.6
O=C(NCC12CC3CC(CC(C3)C1)C2)c1nn2cccnc2c1Cl | -3.7 | 16281* | 0.3 | 0.9 | 0.8
COc1cccc(NC(=O)COC(=O)CCCc2c[nH]c3ccccc23)c1 | -2.6 | 22839* | 2.6 | 8.3 | -2.2
CC(C)CCNC(=O)C(c1ccco1)N(Cc1ccc(F)cc1)C(=O)c1snc(C(N)=O)c1N (configuration not stated) | -4.7 | 19358* | -0.2 | -7.6 | -3.1
Cc1cccc2cc3c(N)c(C#N)sc3nc12 | -4.6 | 9810 | 5.6 | 92.3* | -7.8
CN1CCC(C)(C(=O)Nc2ccc3c(c2)OCCO3)C1 (configuration not stated) | 5.1 | 4121 | -0.5 | . | -10.6
O=C(Nc1cccc(O)c1)c1cnn2cccnc12 | -3.3 | 19751* | 2.1 | -4.4 | 0.2
Cc1ccnc(NS(=O)(=O)c2ccc(NC(=O)c3cccc(Cl)c3)cc2)n1 | 3.3 | 3988 | -0.9 | 4.6 | -3.0
COc1cccc(S(=O)(=O)NCc2ccc(C(=O)NCc3ccco3)cc2)c1 | 0.7 | 25859* | -6.4 | 7.0 | -5.9
CCOC(=O)/C=c1/s/c(=C\c2c(OC)ccc3ccccc23)c(=O)n1CC(=O)NCC1CCCO1 (configuration not stated) | -0.3 | 3895 | -0.1 | 184.0* | 5.2
COC(=O)/C=c1/sc2n(c1=O)CCN=2 | -2.6 | 4418 | 1.4 | 4.3 | 17.8
COc1cc(C(=O)N2CCN(c3ccccc3)CC2)c2ccccc2n1 | -4.9 | 3926 | 0.1 | 10.9 | 8.8
COc1ccc(NC(=O)NC2CCN(C(C)C)CC2)c(OC)c1 | -5.9 | 16455* | ? | -6.1 | -0.1
CN(C(=O)c1ccc(NC(=O)Cc2cccc(NC(=O)C3CCCN(C(=O)C4CC4)C3)c2)cc1)C1CC1 (configuration not stated) | -4.8 | 3792 | -0.1 | 5.5 | -3.2
Cc1cc(N2C(=O)C3C4c5ccccc5C(c5ccccc54)C3C2=O)no1 (configuration not stated) | -3.4 | 21886* | 2.3 | 2.0 | 2.9
O=C(CCCN1C(=O)c2ccccc2C1=O)Nc1ccc(S(=O)(=O)N2CCCCC2)cc1 | -0.1 | 11121 | -0.4 | 0.3 | -14.5
CC(=O)Nc1ccc(CN2C(=O)C(Cc3ccccc3)ON=C2c2ncccc2C)cc1 (configuration not stated) | -3.1 | 5050 | -0.7 | . | -3.2
Cn1cc(CCC(=O)N2CCC3(CC2)OCCO3)c2ccccc21 | 0.8 | 23713* | 0.8 | -1.5 | -2.0
Cc1ccccc1C(=O)NNC(=O)C(=O)Nc1cccc(Cl)c1C | -1.7 | 20831* | -0.8 | -5.0 | -3.0
O=C(O)CCc1ccc(S(=O)(=O)NCCc2ccccc2)cc1 | 1.1 | 20869* | -2.6 | 0.8 | 0.2
CCOC(=O)c1sc2ncn(CC(=O)Nc3cc(C)on3)c(=O)c2c1C | -4.3 | 3892 | 0.3 | 0.4 | -7.5
Cc1ccc(N(Cc2cc3cc(C)ccc3[nH]c2=O)C(=O)c2cccs2)cc1 | -0.9 | 2232 | 0.0 | 88.8* | -2.6
CCCCn1cnc2cc(NCc3cccc(OC)c3O)ccc21 | -4.9 | 20423* | ? | -8.7 | -8.0
